Screen size: about 69,000 compounds; about 8,600 (12%) showed an effect of 50% or more. For the sample, strong results were picked, then their nearest neighbours and some compounds at random.

This experiment has as its system Plasmodium berghei. Put plainly: Screen against P. berghei liver stage (PbLuc), transformed with Luciferase, at 10uM. It counts as functional, HepG2. To be noted: tested at 10 uM.
As to `Cc1nn(C)c(Cl)c1C1CCCN1C(=O)c1cccc(C#N)c1` (stereo not drawn), the INHIBITION was determined as -38.7%. As for `CNc1cnc(CC2COCCN(Cc3cccc(C)n3)C2)cn1` (stereo not drawn), the figure is 3.48%; as for `CC(C)CN(C(=O)Nc1cccc(C(=O)N(C)C)c1)C1CC1`, 38.5%; as for `CCn1c(NCC2CCCO2)nc2c(C)nn(C)c2c1=O` (stereo not drawn), 25.8%. As for `Cc1ccc(-c2noc(C(C)(C)NS(C)(=O)=O)n2)cc1F`, the INHIBITION is reported as 15.4%. As for `CN(CCCNC(=O)c1ccccc1OCC(N)=O)CC(F)(F)F`, the figure is -52.1%. Consider `O=C(CCNS(=O)(=O)c1ccc(F)c(F)c1)NCc1ccoc1`, for which the INHIBITION turned out to be 35.4%. Turning to `CCOc1cccc(CSC(C)c2nc(C)no2)n1` (stereo not drawn), the INHIBITION was -10.8%. As to `CNS(=O)(=O)CCn1cc(-c2cc3c(cc2OC)CCC3)nn1`, the INHIBITION was 37.3%. Turning to `CC(CNC(=O)NCCCc1cc(N)n(-c2ccccc2)n1)N(C)C` (stereo not drawn), the INHIBITION is reported as 30.3%. As for `CCc1nc2n(n1)CC(NCc1cnc(N(CC)CC)s1)CC2` (stereo not drawn), the INHIBITION is given as 30.5%. In the case of `Cn1cnc(S(=O)(=O)N2CC3(CCN(c4ccccc4)C3)C2)c1`, the INHIBITION is reported as 53%. In the case of `Cc1cc(NC(=O)CCN2CCCC2Cn2cccn2)no1` (stereo not drawn), the INHIBITION is given as 31.9%. As for `CCN(C)c1ncnc2c1CCN(Cc1nccs1)CC2`, the INHIBITION came out at -37.8%.

With `CN1CCN(c2ncc3c(=O)n(Cc4ccco4)ccc3n2)CC1`, the INHIBITION is 41.3%. As for `O=S(=O)(c1c(N2CCCCC2)ccc2nonc12)N1CCCCC1`, the figure is 8.41%; as for `COC(C)(C)C(=O)NCC1CCN(Cc2cc3ccccc3[nH]2)C1` (stereo not drawn), 40.8%; as for `CCCc1cc(C(=O)N2CC(c3ccncc3)C2)ccn1`, 8.64%. For `CC(C)n1ncc2c1NC(=O)CSC2C(F)(F)F` (stereo not drawn), the INHIBITION is recorded as -38%. Take `COc1ccc(Cl)cc1C(=O)NC(CC(=O)O)c1cccs1` (stereo not drawn): the INHIBITION is given as 29.7%. Consider `CCc1nc(C)c(C(=O)N2C[C@@H]3CC[C@H]2CN(S(=O)(=O)N(C)C)C3)s1`, for which the INHIBITION is recorded as 40.7%.

For the molecule `CS(=O)(=O)N1CCCC(Cc2cncc(-c3ccccc3C(=O)O)n2)C1` (stereo not drawn), the INHIBITION came out at -1.85%. As to `COC(=O)CCN(CC1CCOC1)C1CC1` (stereo not drawn), the INHIBITION came out at 43.9%. With `Cc1cc(C(F)(F)F)cc(=O)n1Cc1nc(C(C)C)no1`, the INHIBITION is 23%. Turning to `O[C@@]1(CNCC2(Cn3cccn3)CC2)CCCN2CCCC[C@@H]21`, the INHIBITION was determined as 1.56%.

Turning to `CCOc1c(CNCCCn2ccnc2)cc(Cl)cc1OC`, the INHIBITION is reported as -9.2%. Turning to `CCn1nc(C)c(CCNC(=O)C2CCCN(C(N)=O)C2)c1C` (stereo not drawn), the INHIBITION was found to be -8.11%. Take `CC(C)C(O)C1(CNC(=O)Nc2ccc(CN3CCOC3=O)cc2)CC1` (stereo not drawn): the INHIBITION is on record as 65.3%. Regarding `CNC(=O)NC(C)c1c(F)cccc1Cl` (stereo not drawn), the INHIBITION is 50.8%. As to `CCC(NC(=O)CCCNC(=O)OC)c1cc(F)ccc1F` (stereo not drawn), the INHIBITION is recorded as -13.6%. For `COc1ccccc1CCC(=O)N1CCCC(OCc2cccnc2)C1` (stereo not drawn), the INHIBITION is listed as 25.8%. On to `CCc1nc(N2CCOCC2)ncc1C(=O)NC(c1cccs1)C(C)C` (stereo not drawn), for which the INHIBITION is reported as 29.5%.

Regarding `O=C(O)CCNC(=O)Cc1csc(-c2cccc(Cl)c2)n1`, the INHIBITION is listed as 25.1%. In the case of `O=C(N[C@@H]1CN[C@H]2CCCO[C@H]21)c1cnccn1`, the INHIBITION stood at 52%. As for `O=C(C[C@@H]1COC[C@H]2CN(C3CCCC3)C[C@@H]12)N1CCCCO1`, the figure is 57.1%; as for `CN(C)C(=O)NCC(=O)N1CCCC2(CCC(=O)N(CC3CC3)C2)C1` (stereo not drawn), 24.9%; as for `CSc1ccc(C(C(=O)O)N2CCC(C(=O)N3CCCC3)CC2)cc1` (stereo not drawn), 43.9%. Take `Cc1ccc(N2C[C@@H]3CN(C(=O)c4ccccc4)CCO[C@@H]3C2)nn1`: the INHIBITION was determined as 51.2%. Turning to `CCCN1CCC(Nc2cc(-c3ccccc3)ccc2OC)CC1`, the INHIBITION was determined as 78.9%. As to `CCOc1ncccc1NC(=O)NC1CCCN(S(C)(=O)=O)C1` (stereo not drawn), the INHIBITION was determined as -2.19%. In the case of `C[C@@H]1CN(C2(C(=O)N3CCSCC3)Cc3ccccc3C2)C[C@H](C)O1`, the INHIBITION stood at 73.9%.

`O=C(NCc1cccnc1)c1ccc2nccn2c1`: the INHIBITION came out at 32.5%. Regarding `O=C(Nc1nc2c(s1)CN(S(=O)(=O)C1CC1)CC2)c1c(F)cccc1F`, the INHIBITION came to -45.9%. `CCCN(C)C(=O)c1ccc2c(c1)[nH]c(=O)n2CCOCC`: the INHIBITION was determined as 3.47%. Consider `Cc1cnn(CCCNC(=O)NC(C)C(=O)Nc2ccccc2)c1` (stereo not drawn), for which the INHIBITION turned out to be 68.8%.

For `COc1cccc(CN(C)Cc2ccccc2C#N)c1OC`, the INHIBITION is on record as 4.48%. Under `Cn1nccc1CCC(=O)N1CCCC(c2cnccn2)C1` (stereo not drawn) stands 25.6%; under `COCc1nc2cc(NCc3cc[nH]n3)ccc2o1`, 67.1%.

`CC1CCCCN1C(=O)CN1CCN(c2ccc3nncn3n2)CC1` (stereo not drawn): the INHIBITION is 24%. In the case of `Cc1nn(C)cc1-c1cc(-c2cn(C)nc2C)n(CC(=O)NC2CC2)n1`, the INHIBITION is given as 15.2%. Consider `O=C(O)[C@@H]1CN(Cc2cnc(C3CCCCC3)nc2)C[C@H]1C1CC1`, for which the INHIBITION is 29.6%. Take `Cc1ccc(F)c(-n2nnc(C(=O)O)c2-c2ccncc2)c1`: the INHIBITION was 7.9%. For the molecule `CCC(CC)CS(=O)(=O)NC(=O)C1CCC1`, the INHIBITION worked out at 7.49%. Under `CCn1cc(CN(C)Cc2cnn(-c3ccc(F)cc3)c2)cn1` stands 17%; under `CC(=O)c1ccc(CNC(=O)c2cc(C)nn2C)nc1C`, -34%; under `Cc1ccccc1SC1CCN(C(=O)C2[C@H]3CNC[C@@H]23)CC1` (stereo partly drawn), 90.7%. As for `O=C(Nc1ccc(Cl)cn1)C1CCCN(CCc2ccccn2)C1` (stereo not drawn), the figure is 48.3%.

Consider `Fc1ccccc1CN1C[C@@H]2OCCN(c3ncccn3)[C@@H]2C1`, for which the INHIBITION is recorded as 42.7%. As for `Cn1cnnc1CCNC(=O)c1cnn(Cc2ccccc2)c1`, the INHIBITION was 10.7%.

For `CCC(=O)N(C)C1CCN(Cc2ncc(C)c(OC)c2C)CC1`, the INHIBITION was 10.8%. Turning to `CC(=O)NC(CC(=O)Nc1ccc(C)cn1)c1ccccc1` (stereo not drawn), the INHIBITION is given as 27.6%. Consider `CS(=O)(=O)CCCNCc1c(Cl)cccc1N1CCCC1`, for which the INHIBITION was determined as 26.4%. `Cc1cc(=O)n(CC(=O)NC2CCCCC2)c2ccccc12`: the INHIBITION amounted to 70.1%. Regarding `Cc1noc(C)c1-c1ccnc(C2CCNCC2)c1`, the INHIBITION was 67.7%.

As to `CNC(=O)c1cn[nH]c1C1(C)CCCN(Cc2ccccc2OC)C1` (stereo not drawn), the INHIBITION is recorded as 72.5%. For `O=C(c1cc(-c2cccnc2)[nH]n1)N1CCCC(Cc2ccccn2)C1` (stereo not drawn), the INHIBITION worked out at -12.76%. `Cc1ccc(C(=O)N(C2CC2)C2CC(=O)NC2=O)cc1F` (stereo not drawn): the INHIBITION came out at 50.3%. For `Nc1cc2c(nn1)CCN(C(=O)CC1CCCC1)C2`, the INHIBITION came out at 2.26%.

Turning to `c1cnc(N2CCCC(c3cncc(-n4ccnc4)n3)C2)nc1` (stereo not drawn), the INHIBITION turned out to be 15.9%. As to `CC(O)c1cccc(OCc2ccon2)c1` (stereo not drawn), the INHIBITION was determined as 74.3%. Regarding `Cc1cc(N(C)C)nc(C2CCNC2)n1` (stereo not drawn), the INHIBITION amounted to 35%. As to `Cc1cccc2sc(NC(=O)CN3CCCC(O)(CO)C3)nc12` (stereo not drawn), the INHIBITION was 74.5%.

For `N#Cc1ccc(CNCCS(=O)(=O)N2CCc3ccccc32)cc1`, the INHIBITION was 60.3%.

For `CN(Cc1ccco1)C(=O)NC(Cn1ccnc1)C(C)(C)C` (stereo not drawn), the INHIBITION is recorded as -27.8%.

For the molecule `CN1CCC(c2nnc3ccc(C(=O)NC4CCCC4)cn23)C1` (stereo not drawn), the INHIBITION was -1.26%. As for `Cc1cc(N[C@H]2CN(CC(C)(C)N3CCOCC3)C[C@@H]2C2CC2)ncn1`, the figure is 35.8%; as for `Cn1cnc(S(=O)(=O)N2C[C@H](OCC3CC3)[C@H]3OCCC[C@H]32)c1`, 40.8%; as for `CC(NS(N)(=O)=O)c1ccc(OCc2ccc(F)cc2)cc1` (stereo not drawn), 14.6%. Consider `Cc1cnn(CC2CN(Cc3nc4ccccc4n3C)CCO2)c1` (stereo not drawn), for which the INHIBITION turned out to be -43.6%. For `Cc1cc(CN(C)CC(c2cccs2)N2CCOCC2)on1` (stereo not drawn), the INHIBITION worked out at -48.4%. For `Cc1cccc(C(=O)N2C[C@@H](C)[C@@]3(CCN(c4ccsc4)C3=O)C2)n1`, the INHIBITION came to 19.4%. On to `COc1ccc(NC(=O)Cn2cc(-c3ccccc3)ncc2=O)cn1`, for which the INHIBITION is listed as 44.9%. With `O=C(c1ccccn1)N1C[C@@H](OCc2cccnc2)[C@H]2OCCC[C@@H]21`, the INHIBITION is given as -21.1%. For `O=C(NCC(=O)N1CCc2ccccc2C1)c1cnccn1`, the INHIBITION turned out to be -112%. As for `CC(C)NC(=O)N1CCC2(CC1)CN(C(=O)NC(C)C)CCO2`, the figure is 11.8%. For the molecule `COCCOCC1CCN(C(=O)c2ccc3[nH]cnc3c2)C1` (stereo not drawn), the INHIBITION is given as -24.9%. `Cc1nc(CN2CCC(N(C)Cc3nnc(C4CC4)n3C)C2)cs1` (stereo not drawn): the INHIBITION is listed as 7.12%. Under `Cc1nc(CN2CCOC3(CCCC3)C2)no1` stands 42.5%; under `CO[C@H]1C[C@@H](O)C12CCN(C(=O)CCCOc1ccccc1)CC2`, 72.3%. Under `Cc1noc(Cl)c1CCC(=O)N1CCN(Cc2ccncc2)CC1` stands 1.78%; under `Cn1cc(Cl)cc1C(=O)N1CCN(Cc2cccs2)CC1`, -13.575%. As for `COC(=O)C1(NCC(=O)Nc2cc(C)ccc2OC)CCCCC1`, the INHIBITION was determined as 5.11%. Under `Cn1ccnc1CC1CCCN(C(=O)NCCOc2cccnc2)C1` (stereo not drawn) stands 44.5%. For the molecule `CCN(c1ccsc1C(=O)N1CCCCC1)S(=O)(=O)c1ccccc1`, the INHIBITION amounted to -10.8%. Under `O=C(Cc1cccc(F)c1)NC1CCCc2cn[nH]c21` (stereo not drawn) stands 18.7%. `Cc1cc(C)nc(N2CCC(C(=O)Nc3n[nH]c(CC(C)C)n3)CC2)n1`: the INHIBITION is 4.93%. For `CC(C)CCN1CCCC12Cc1ccccc1CNC2=O` (stereo not drawn), the INHIBITION amounted to 14.3%. Take `Cc1cc(C2CCN(S(=O)(=O)c3cn(C)cn3)CC2)ccn1`: the INHIBITION is reported as 17.1%. Take `CCN(Cc1cnn(C)c1)C[C@H]1CC[C@@H](Cc2ccc(CO)cc2)O1`: the INHIBITION is on record as -5.78%. `Cn1cc(-c2csc(N3CCCCCC3)n2)cn1`: the INHIBITION is recorded as 79.8%. Regarding `CC(C)NC(=O)N1CCn2c(nnc2C2CCCN2)C1` (stereo not drawn), the INHIBITION is 23.4%. `CNC(=O)CC1CC2(CCN(S(C)(=O)=O)CC2)c2ccccc21` (stereo not drawn): the INHIBITION amounted to 6.66%. For `Cc1nc(CN(C)C(=O)CN(C)C)nc2c1CCC(=O)N2CCC(C)C`, the INHIBITION was 7.43%.

`Cc1nc(CCNC(=O)N2CCC(Cc3cnn(C)c3)C2)cs1` (stereo not drawn): the INHIBITION was -4.74%. Under `O[C@@H]1CCN(CC2CC2)[C@H]1Cc1ccccc1` stands -14.4%; under `Cc1cc(C(=O)NCc2c(C)nn(C)c2C)nc(N2CCCC2)n1`, -31.4%; under `CC(C)(C)c1cc(NC(=O)CN2CCCC2Cn2cncn2)on1` (stereo not drawn), 9.41%. With `CCc1nc(C2CCCN2CC(=O)NCCc2ccsc2)no1` (stereo not drawn), the INHIBITION is 25.6%.

The record behind these values is ChEMBL document CHEMBL4513216, “Probing the Open Global Health Chemical Diversity Library for Multistage-Active Starting Points for Next-Generation Antimalarials” (ACS Infect Dis, 2020).
